# Results: the supplement of paper PMC9135407
# Several values for one entry are separate records, joined by “and”; a condition that tells them apart may be missing. Identical values can stand only once. Counter-ions that a name gives are not always drawn. The whole screen tested about 5,800 compounds, of which about 620 (11%) showed activity. This excerpt belongs to a sample that is enriched for actives. Values without a mark were called inactive.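 The calls were made as follows: active = score above a cut-off or among the top three wells of a plate; in these data no inactive exceeds 0.85.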
# Tested on: primary human hepatic stellate cells (donor 1)
# Test: scaled lipid accumulation score (0 = DMSO-like, 1 = nortriptyline-like); higher = stronger HSC inactivation (lipid re-accumulation), active = hit call of the paper
# Conditions: 48 h
# [1] = library stock concentration: 1 mM
# [2] = library stock concentration: 10 mM
# [3] = library stock concentration: 3.33 mM
# [4] = library stock concentration: 4.7 mM
smiles,measurement,setting,value
"O=P(O)(O)O[C@H]1[C@H](O)[C@@H](O)[C@H](OP(=O)(O)O)[C@@H](OP(=O)(O)O)[C@H]1O [D-myo-Inositol-1,3,4-triphosphate (sodium salt)]",scaled lipid accumulation score,[1],≤ 0
CNCCCC1c2ccccc2C=Cc2ccccc21.Cl [Protriptyline hydrochloride],scaled lipid accumulation score,,1.24 (active)
same,scaled lipid accumulation score,[2],0.911 (active)
CNCCCC1c2ccccc2C=Cc2ccccc21 [Protryptyline hydrochloride],scaled lipid accumulation score,library stock concentration: 6.7 mM,0.698
Nc1nc(OCC2CCCCC2)c2[nH]cnc2n1,scaled lipid accumulation score,[2],≤ -0.055
S=P(N1CC1)(N1CC1)N1CC1 [Thiotepa],scaled lipid accumulation score,[2],≤ -0.027
same,scaled lipid accumulation score,library stock concentration: 10.6 mM,≤ 0
CCCCCCCCCCCCCCCCOCC(CO)OC(C)=O (centres undefined) [1-Hexadecyl-2-O-acetyl-glycerol],scaled lipid accumulation score,[1],0.035
CC(C)N1Cc2cc(S(C)(=O)=O)ccc2N(CCN2CC=C(c3c[nH]c4cc(F)ccc34)CC2)S1(=O)=O,scaled lipid accumulation score,[2],0.137
C[C@@]1(C(=O)Nc2ccc(F)nc2)CCCN1c1nc(Nc2cc(C3CC3)n[nH]2)c2cccn2n1,scaled lipid accumulation score,[3],≤ 0
same,scaled lipid accumulation score,[2],0.177
CN1CCC(=C2c3ccccc3CCc3sccc32)CC1 [Pizotifen Malate],scaled lipid accumulation score,[3],0.473
CN1CCC(=C2c3ccccc3CCc3sccc32)CC1.O=C(O)/C=C\C(=O)O [Pizotyline],scaled lipid accumulation score,[2],1.2 (active)
CN1CCC(=C2c3ccccc3CC(=O)c3sccc32)CC1 [Ketotifen fumarate],scaled lipid accumulation score,,0.627
same,scaled lipid accumulation score,[4],0.276
same,scaled lipid accumulation score,[2],0.172 and 0.737
CN1CCC(=C2c3ccccc3CCc3sccc32)CC1 [Pizotifen malate],scaled lipid accumulation score,,0.782
CN1CCC(=C2c3ccccc3CC(=O)c3sccc32)CC1,scaled lipid accumulation score,[2],0.593
NC(=O)N1c2ccccc2CC(=O)c2ccccc21 [Oxcarbazepine],scaled lipid accumulation score,[3],≤ 0
same,scaled lipid accumulation score,library stock concentration: 7.9 mM,≤ 0
same,scaled lipid accumulation score,[2],≤ 0 and ≤ -0.027
CN1CCC(=C2c3ccccc3CCc3sccc32)CC1.O=C(O)CC(O)C(=O)O [Pizotifen Malate],scaled lipid accumulation score,[2],1.32 (active)
CN1CCC(=C2c3ccccc3CCc3sccc32)CC1 [Pizotyline malate],scaled lipid accumulation score,[4],0.792
NC(=O)N1c2ccccc2CC(=O)c2ccccc21 [Trileptal],scaled lipid accumulation score,[2],≤ 0
CN1CCC(=C2c3ccccc3CC(=O)c3sccc32)CC1.O=C(O)/C=C/C(=O)O [Ketotifen fumarate],scaled lipid accumulation score,[2],0.913 (active)
CN1CCC(=C2c3ccccc3CC(=O)c3sccc32)CC1 [Ketotifen Fumarate],scaled lipid accumulation score,[3],≤ 0
same,scaled lipid accumulation score,[2],0.576
C[C@@]12C[C@@]3(O)O[C@@H](O1)[C@]1(COC(=O)c4ccccc4)[C@H]3C[C@@]12O[C@@H]1O[C@H](CO)[C@@H](O)[C@H](O)[C@H]1O [Paeoniflorin],scaled lipid accumulation score,[3],≤ 0
same,scaled lipid accumulation score,[2],≤ 0
COCc1c(C(C)C)nc(C(C)C)c(/C=C/[C@@H](O)C[C@@H](O)CC(=O)O)c1-c1ccc(F)cc1 [Cerivastatin],scaled lipid accumulation score,library stock concentration: 4.4 mM,0.228
COCc1c(C(C)C)nc(C(C)C)c(/C=C/[C@@H](O)C[C@@H](O)CC(=O)O)c1-c1ccc(F)cc1,scaled lipid accumulation score,[2],0.271
CCCOc1ccc(Br)cc1-c1cc(-c2ccc(Cl)cc2)[nH]c1-c1ccncc1,scaled lipid accumulation score,[2],0.006
O=C1NC(=O)c2cc(Nc3ccccc3)c(Nc3ccccc3)cc21,scaled lipid accumulation score,[2],0.353 and 0.003
Cc1cccc(-c2nn3c(c2-c2ccnc4ccc(C(N)=O)cc24)CCC3)n1,scaled lipid accumulation score,[3],0.006
same,scaled lipid accumulation score,[2],≤ 0
O=C(O)CCC/C=C\C[C@@H]1C(=O)C[C@@H](O)[C@@H]1/C=C/[C@@H](O)CC1CCCCC1 [8-iso-16-cyclohexyl-tetranor Prostaglandin E2],scaled lipid accumulation score,[1],≤ 0
COC1CCN(C(=O)c2cc(Cc3n[nH]c(=O)c4ccccc34)ccc2F)CC1,scaled lipid accumulation score,[3],≤ 0
same,scaled lipid accumulation score,[2],≤ -0.001
CN1CCCC(n2nc(Cc3ccc(Cl)cc3)c3ccccc3c2=O)CC1.Cl (centres undefined) [Azelastine HCl],scaled lipid accumulation score,[2],1.09 (active)
O=C(c1cc(Cc2n[nH]c(=O)c3ccccc23)ccc1F)N1CCN(C(=O)C2CC2)CC1 [Olaparib],scaled lipid accumulation score,library stock concentration: 80 uM,≤ -0.0005
same,scaled lipid accumulation score,library stock concentration: 400 uM,≤ -0.0045
same,scaled lipid accumulation score,library stock concentration: 2 mM,≤ -0.0045
same,scaled lipid accumulation score,[2],≤ -0.0045
CN1CCCC(n2nc(Cc3ccc(Cl)cc3)c3ccccc3c2=O)CC1 (centres undefined) [Azelastine HCl],scaled lipid accumulation score,[3],0.604
O=C(c1cc(Cc2n[nH]c(=O)c3ccccc23)ccc1F)N1CCN(C(=O)C2CC2)CC1,scaled lipid accumulation score,[3],≤ 0
same,scaled lipid accumulation score,[2],≤ 0
CN1CCCC(n2nc(Cc3ccc(Cl)cc3)c3ccccc3c2=O)CC1.Cl (centres undefined) [Azelastine hydrochloride],scaled lipid accumulation score,library stock concentration: 4.8 mM,0.978 (active)
same,scaled lipid accumulation score,[2],0.992 (active)
CN1CCCC(n2nc(Cc3ccc(Cl)cc3)c3ccccc3c2=O)CC1 (centres undefined),scaled lipid accumulation score,[2],1.21 (active)
